The source of these data is PubChem BioAssay (Tox21).

SMILES strings stand for the structures. Results filed as inconclusive are left out. Calls of active or inactive are those of the source. Unless noted, calls come from the whole dose curve; as a rule, active = well fitted curve in the direction sought with a large enough effect in the repeat runs; inconclusive = weak or mixed curves; inactive = no such curve, though single readings can be large; an effect the other way counts as inactive or inconclusive.

The nature of experiment [1]: qHTS assay for small molecules that induce genotoxicity in human embryonic kidney cells expressing luciferase-tagged ATAD5 (AID 651632). Note: nearly all actives have a fitted effect of over 15% in size. As to conditions: HEK293T ATAD5-luciferase induction, 16 h; series mostly up to 83.3 µM. Summed up:
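DMSO vehicle served as the control. HEK293T reporter cells, 16 hr at 37C, then 30 min Amplite at room temperature; ATAD5 induction is measured as luciferase activity.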

The nature of experiment [2]: qHTS assay for small molecule disruptors of the mitochondrial membrane potential - cell viability (AID 720634; calls by dose curve;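 note: human HepG2 liver cancer cells; nearly all actives have a fitted effect of over 20% in size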). As to conditions: HepG2 viability, ATP luminescence (CellTiter-Glo), 1 h; series mostly up to 83.2 µM. Summed up:
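Viability of HepG2 cells is scored from ATP content by luminescence; cells are exposed to compound for 1 hr at 37 C and 5% CO2, then dosed with m-MPI dye before the CellTiter-Glo reagent.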
(In general: Quantitative high-throughput screening tests each substance at several concentrations.)

Experiment [3] can be described thus: qHTS assay to test for compound auto fluorescence at 590 nm (red) in HepG2 cells (AID 720674). As to conditions: HepG2 autofluorescence, red 540/590 nm, 1 h; series mostly up to 46 µM. Summed up: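 Red autofluorescence (Ex/Em 540/590 nm, Rose Bengal sodium equivalents) was measured in HepG2 cells, 2,000 per well in MEM plus 10% FBS, plated overnight at 37 C. Readings were taken 1 hr after adding 23 nL compound or DMSO, at 37 C and 5% CO2.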

Experiment [4] in a line: qHTS assay to test for compound auto fluorescence at 460 nm (blue) in HEK293 cell free culture (AID 720681). As to conditions: cell-free medium, autofluorescence 405/460 nm (blue); series mostly up to 46 µM. Summed up: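 Blue fluorescence (Ex 405/Em 460 nm, triamterene-equivalent) was read immediately after pin transfer of compound or DMSO into medium (DMEM, 10% FBS) without cells.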

Experiment [5] is described as follows: qHTS assay to test for compound auto fluorescence at 535 nm (green) in HEK293 cell free culture (AID 720682). As to conditions: cell-free medium, green autofluorescence 485/535 nm; series mostly up to 46 µM. Summed up:
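Measurement is a direct plate read of green fluorescence (485 nm in, 535 nm out) after compound addition to serum-supplemented DMEM lacking cells, with fluorescein used to express intensities.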

The nature of experiment [6]: qHTS assay to test for compound auto fluorescence at 590 nm (red) in HEK293 cell free culture (AID 720683). As to conditions: cell-free medium autofluorescence, Ex540/Em590 red; series mostly up to 46 µM. Summed up: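 Red-channel autofluorescence of compounds in culture medium (DMEM, 10% FBS), no cells, measured at 540/590 nm. Rose Bengal sodium is the reference fluorophore for equivalence.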

Experiment [7] can be described thus: qHTS assay to test for compound auto fluorescence at 460 nm (blue) in HepG2 cell free culture (AID 720685). As to conditions: Cell-free culture medium, blue autofluorescence 405/460 nm; series mostly up to 46 µM. Summed up:
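Cell-free plates of MEM plus 10% FBS received 23 nL compound or DMSO vehicle; blue-channel (405/460 nm) intensity scored against triamterene as reference fluorophore.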

A short description of experiment [8]: qHTS assay to test for compound auto fluorescence at 460 nm (blue) in HepG2 cells (AID 720687). As to conditions: autofluorescence 405/460 nm, 1 h; series mostly up to 46 µM. Summed up:
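Blue-channel autofluorescence (Ex/Em 405/460 nm, triamterene-equivalent) was measured after 1 hr compound exposure at 37 C, 5% CO2. Cells were HepG2, plated overnight at 37 C in MEM plus 10% FBS.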

A short description of experiment [9]: qHTS assay to identify small molecule antagonists of the glucocorticoid receptor (GR) signaling pathway - cell viability counter screen (AID 720693). Note: nearly all actives have a fitted effect of over 55% in size. As to conditions: GR-bla HeLa viability, CellTiter-Glo luminescence, 18 h, with 5 nM dexamethasone present; series mostly up to 58.5 µM.
Experiment [10] is described as follows: qHTS assay to identify small molecule antagonists of the thyroid receptor (TR) signaling pathway (AID 743065). Note: nearly all actives have a fitted effect of over 55% in size. Note: potency is the fitted concentration of half-maximal effect. As to conditions: GH3.TRE-Luc, T3-stimulated luciferase inhibition, 23.5 h; series mostly up to 70.3 µM. Summed up: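 Antagonism measured as loss of luciferase signal in GH3 cells stably carrying a TRE-luciferase reporter, co-treated with compound and T3 (1 nM final) for 23.5 h at 37 C. Viability was read in the same well by CellTiter-Fluor.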

Experiment [11] deals with thyroid hormone receptor (rat, GH3 cells). The experiment in a line: qHTS assay to identify small molecule agonists of the thyroid receptor (TR) signaling pathway (AID 743066; calls by dose curve). As to conditions: GH3.TRE-Luc cells, TR agonist luciferase, 24 h; series mostly up to 83.9 µM.
A short description of experiment [12]: qHTS assay to identify small molecule antagonists of the estrogen receptor alpha (ER-alpha) signaling pathway using the BG1 cell line - cell viability counter screen (AID 743081).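 Note: compound given together with 17beta-estradiol as the ER stimulus; nearly all actives have a fitted effect of over 45% in size.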 As to conditions: BG1Luc4E2 viability, CellTiter-Fluor, 22 h; series mostly up to 70.3 µM.
For a further experiment, the target named is Aromatase (Homo sapiens) (UniProt P11511). As to the kind of experiment: qHTS assay to identify aromatase inhibitors (AID 743083). Note: nearly all actives have a fitted effect of over 55% in size. As to conditions: MCF-7 aro ERE, testosterone-driven ERE luciferase, 24 h; series mostly up to 70.3 µM.
Chain of Aromatase (Homo sapiens) (P11511 whole entry, looked up): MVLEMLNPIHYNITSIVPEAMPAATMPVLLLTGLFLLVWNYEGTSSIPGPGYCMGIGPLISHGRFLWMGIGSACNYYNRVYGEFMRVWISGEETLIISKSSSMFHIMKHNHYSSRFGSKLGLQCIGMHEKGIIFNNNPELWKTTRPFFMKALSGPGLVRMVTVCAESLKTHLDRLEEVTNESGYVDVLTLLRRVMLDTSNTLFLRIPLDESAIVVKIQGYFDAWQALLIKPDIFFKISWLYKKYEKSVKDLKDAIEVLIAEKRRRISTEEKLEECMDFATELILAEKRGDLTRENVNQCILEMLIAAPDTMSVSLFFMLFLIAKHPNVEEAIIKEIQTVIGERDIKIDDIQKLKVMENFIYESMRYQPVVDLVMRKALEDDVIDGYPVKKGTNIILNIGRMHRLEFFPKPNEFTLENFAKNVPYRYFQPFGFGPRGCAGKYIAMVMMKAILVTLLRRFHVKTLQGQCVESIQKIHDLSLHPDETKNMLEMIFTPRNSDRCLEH
Experiment [13] can be described thus: qHTS assay to identify aromatase inhibitors - cell viability counter screen (AID 743084).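 Note: cells stimulated with testosterone during compound exposure; nearly all actives have a fitted effect of over 55% in size.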 As to conditions: MCF-7 aro ERE viability, CellTiter-Fluor, 24 h; series mostly up to 70.3 µM.
In experiment [14] the target is Aryl hydrocarbon receptor (Homo sapiens) (UniProt P35869). As to the kind of experiment: qHTS assay to identify small molecule that activate the aryl hydrocarbon receptor (AhR) signaling pathway (AID 743085).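 Note: HG2L7.5c1 human HepG2 liver cells with stably integrated DRE-driven firefly reporter; nearly all actives have a fitted effect of over 15% in size.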 As to conditions: HepG2 AhR-luc (HG2L7.5c1), luciferase, 24 h; series mostly up to 70.3 µM. Summed up:
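24 h compound exposure, 37C, HepG2-derived HG2L7.5c1 cells with DRE-responsive luciferase. Readouts: fluorescence viability, then luminescence at room temperature after 30 min.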

A short description of experiment [15]: qHTS assay to identify small molecule phospholipidosis (PLD) inducers (AID 1259344; active = well fitted curve in the direction sought with a large enough effect; an effect the other way counts as inactive or inconclusive). As to conditions: HepG2 phospholipidosis, LipidTOX Red imaging, 24 h; series mostly up to 38.3 µM. Summed up: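 Accumulated phospholipid, stained red by LipidTOX during 24 h compound treatment of HepG2 cells at 37 C, is quantified from images as pit number and intensity, normalised per cell using Hoechst-stained nuclei.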

The nature of experiment [16]: qHTS assay for small molecules that induce genotoxicity in human embryonic kidney cells expressing luciferase-tagged ATAD5 - cell viability (AID 651634; calls by dose curve; note: nearly all actives have a fitted effect of over 25% in size). As to conditions: HEK293T ATAD5-luc cells viability, CellTiter-Fluor, 15.5 h; series mostly up to 83.3 µM. Summed up:
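Here HEK293T cells with the ATAD5 luciferase reporter are incubated with test compounds for 15.5 hr, and cytotoxicity is then gauged by measuring protease activity in live cells using fluorescence.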

Experiment [17] can be described thus: qHTS assay to identify small molecule antagonists of the estrogen receptor alpha (ER-alpha) signaling pathway - cell viability counter screen (AID 743074; calls by dose curve;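 note: HEK293 cells carrying ER-alpha-UAS-bla reporter stimulated with 17beta-estradiol; nearly all actives have a fitted effect of over 45% in size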). As to conditions: ERalpha-bla HEK293 viability, CellTiter-Glo luminescence, 18 h; series mostly up to 69.4 µM.
Experiment [18] can be described thus: qHTS assay to test for compound auto fluorescence at 535 nm (green) in HepG2 cells (AID 720675). As to conditions: green autofluorescence 485/535 nm, 1 h; series mostly up to 46 µM.
The nature of experiment [19]: qHTS assay to test for compound auto fluorescence at 535 nm (green) in HepG2 cell free culture (AID 720686). As to conditions: Cell-free medium, green autofluorescence 485/535 nm; series mostly up to 46 µM.

Chain of Aryl hydrocarbon receptor (Homo sapiens) (P35869 whole entry, looked up): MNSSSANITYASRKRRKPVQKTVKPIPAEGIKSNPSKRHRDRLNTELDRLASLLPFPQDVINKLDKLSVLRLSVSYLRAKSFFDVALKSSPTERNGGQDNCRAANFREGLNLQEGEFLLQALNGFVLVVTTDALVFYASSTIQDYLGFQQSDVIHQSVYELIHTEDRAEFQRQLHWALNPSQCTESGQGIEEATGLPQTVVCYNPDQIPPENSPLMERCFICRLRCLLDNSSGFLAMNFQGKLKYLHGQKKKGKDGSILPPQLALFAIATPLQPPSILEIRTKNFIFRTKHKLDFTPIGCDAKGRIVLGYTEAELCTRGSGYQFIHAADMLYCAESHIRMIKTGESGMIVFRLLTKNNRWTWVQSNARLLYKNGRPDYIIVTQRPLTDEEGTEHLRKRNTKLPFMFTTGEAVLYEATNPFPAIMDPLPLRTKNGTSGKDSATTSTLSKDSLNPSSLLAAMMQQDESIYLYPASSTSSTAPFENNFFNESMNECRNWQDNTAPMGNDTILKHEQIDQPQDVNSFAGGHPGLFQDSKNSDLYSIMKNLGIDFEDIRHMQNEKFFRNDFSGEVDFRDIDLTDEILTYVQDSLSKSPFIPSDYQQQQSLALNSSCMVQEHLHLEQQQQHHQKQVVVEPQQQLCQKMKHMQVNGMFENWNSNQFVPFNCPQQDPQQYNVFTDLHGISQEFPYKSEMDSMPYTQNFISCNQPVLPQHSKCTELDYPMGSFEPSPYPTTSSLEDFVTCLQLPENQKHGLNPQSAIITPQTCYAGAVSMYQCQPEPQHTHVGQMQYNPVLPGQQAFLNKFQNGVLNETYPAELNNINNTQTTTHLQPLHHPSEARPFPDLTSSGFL

For `C/C(=C\c1csc(C)n1)[C@@H]1C[C@@H]2O[C@]2(C)CCC[C@H](C)[C@H](O)[C@@H](C)C(=O)C(C)(C)[C@@H](O)CC(=O)O1`, the Potency entry in experiment [1], in experiment [2], in [4], in [5], in experiment [7] and in experiment [8] was “inactive” each time. Also, the Potency result (in experiment [9]; in experiment [11]; in experiment [12]; with Aromatase (Homo sapiens); in experiment [13]; in [14]) was “inactive” throughout. The Potency result in experiment [15] is “inactive”. Besides, the compound was classed as inactive in experiment [3] and in experiment [6]. Also, the Potency in experiment [10] is 0.0106 µM (active).
Regarding `NCC[C@H](O)C(=O)N[C@@H]1C[C@H](N)[C@@H](O[C@H]2O[C@H](CN)[C@@H](O)[C@H](O)[C@H]2N)[C@H](O[C@@H]2O[C@H](CO)[C@@H](O)[C@H]2O)[C@H]1O`, the Potency result in experiment [1], in experiment [16], in experiment [2], in experiment [4], in [5] and in [7] was “inactive” in each case. The Potency entry in [8], in [9], in experiment [10], in experiment [11], in experiment [17] and in [12] was “inactive” in each case. In addition, the Potency result (with Aromatase (Homo sapiens); in experiment [13]; in experiment [14]; in experiment [15]) was “inactive” throughout. The compound was called inactive in experiment [3] and in [6].
For `C=CC[C@]1(O)CC[C@H]2[C@@H]3CCC4=CCCC[C@@H]4[C@H]3CC[C@@]21C`, the Potency entry in experiment [1], in experiment [16], in experiment [2], in [4], in [5] and in experiment [7] was “inactive” each time. Also, the Potency result in experiment [8], in experiment [9], in [17], in [12], in experiment [13] and in [14] was “inactive” each time. The Potency entry in experiment [15] was “inactive”. The outcome in [3] and in experiment [6] was inactive.
In the case of `O=C(OCCN1CCCCC1)C(O)(c1ccccc1)c1ccccc1`, the Potency entry in [1], in [16], in experiment [2], in [18], in experiment [4] and in [5] was “inactive” throughout. For the same compound, the Potency entry in experiment [7], in experiment [19], in experiment [8], in experiment [9], in experiment [10] and in experiment [11] was “inactive” in each case. Also, the Potency entry (in experiment [17]; in experiment [12]; with Aromatase (Homo sapiens); in experiment [13]; in experiment [14]; in experiment [15]) was “inactive” in each case. Further, the call in experiment [3] and in experiment [6] was inactive.
Regarding `O[C@H]1[C@H]2[C@H](O)CCCN2C[C@H]1O`, the Potency entry in [1], in [16], in experiment [2], in experiment [18], in experiment [4] and in experiment [5] was “inactive” throughout. The Potency entry in [7], in experiment [19], in experiment [8], in experiment [9], in experiment [10] and in experiment [11] was “inactive” in each case. Further, the Potency entry (in [17]; with Aromatase (Homo sapiens); in experiment [13]; in experiment [14]; in experiment [15]) was “inactive” each time. Moreover, the call in [3] and in experiment [6] was inactive.
On to `CC(C)CCC(=O)O[C@H]1CC[C@H]2[C@@H]3CCC4=CC(=O)CC[C@]4(C)[C@H]3CC[C@]12C`, for which the Potency entry in [1], in [16], in experiment [2], in experiment [18], in [4] and in experiment [5] was “inactive” in each case. Further, the Potency result in experiment [7], in experiment [19], in [8], in experiment [11], in experiment [17] and in [12] was “inactive” in each case. Besides, the Potency result (with Aromatase (Homo sapiens); in [13]; in experiment [14]; in experiment [15]) was “inactive” throughout. Moreover, the result in experiment [3] and in [6] was inactive. Also, in experiment [10], the Potency was 29.8 µM (active).
Consider `CCCC(=O)OC(C(Cl)(Cl)Cl)P(=O)(OC)OC` (stereo not given), for which the Potency result in experiment [1], in experiment [2], in experiment [18], in experiment [4], in experiment [5] and in [7] was “inactive” each time. For the same compound, the Potency entry in experiment [19], in experiment [8], in experiment [9], in experiment [10], in [11] and in [17] was “inactive” each time. The Potency result (in [12]; with Aromatase (Homo sapiens); in [13]; in experiment [15]) was “inactive” each time. Also, the result in [3] and in [6] was inactive.
